Reference: PubChem BioAssay (NCATS)
“And” between values parts separate entries of the source, which are not always exact repeats. Equal entries are not always repeated. Records with an inconclusive call do not appear. Where a call stands in place of a potency, no number is given. The source made the active and inactive calls. Unless noted, calls come from the whole dose curve; as a rule, active = well fitted curve in the direction sought with a large enough effect; inconclusive = small, poorly fitted or top-dose-only effect, or another doubt; inactive = no such curve, though single readings can be large; an effect the other way counts as inactive or inconclusive.

What was measured:
[1] = AP1 Signaling Pathway (AID 357; active = well fitted curve in either direction with a large enough effect, not every such curve was filed as active;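 note: ME-180 reporter cells stimulated with EGF at its EC50 level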)
In short: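 Beta-lactamase reporter under AP-1 response element, ME-180 background. Stimulus: EC50 EGF. Compound exposure 5 h, 37 °C. Detection: CCF4, 2.5 h RT, 460/530 nm. Values: AC50 from titration.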

[2] = molecular target: Cytochrome P450 1A2 (Homo sapiens) (UniProt P05177); experiment: p450-cyp1a2 (AID 410; calls by dose curve; note: potency is the fitted concentration of half-maximal effect)
Cytochrome P450 1A2 (Homo sapiens), sequence (P05177 whole entry, looked up): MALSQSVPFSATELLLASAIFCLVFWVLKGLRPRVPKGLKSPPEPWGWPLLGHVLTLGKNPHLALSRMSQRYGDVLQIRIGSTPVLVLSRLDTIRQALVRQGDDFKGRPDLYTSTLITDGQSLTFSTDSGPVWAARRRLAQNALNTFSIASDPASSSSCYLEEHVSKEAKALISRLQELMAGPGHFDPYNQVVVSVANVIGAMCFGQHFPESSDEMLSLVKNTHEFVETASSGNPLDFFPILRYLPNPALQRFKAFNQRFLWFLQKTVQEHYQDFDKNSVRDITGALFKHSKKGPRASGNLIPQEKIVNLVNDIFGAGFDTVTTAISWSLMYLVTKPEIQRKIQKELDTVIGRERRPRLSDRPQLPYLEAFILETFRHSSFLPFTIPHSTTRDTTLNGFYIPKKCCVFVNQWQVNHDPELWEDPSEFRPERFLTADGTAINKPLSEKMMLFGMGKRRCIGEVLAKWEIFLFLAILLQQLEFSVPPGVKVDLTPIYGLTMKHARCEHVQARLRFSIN
In short: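 20nM CYP1A2 with 100uM Luciferin-ME (at Km) in 100mM KPO4; compound preincubated 10 min, NADPH regeneration added, 60 min at room temperature. Luciferin quantified by luminescence after detection reagent; normalized to 57 uM furafylline.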

[3] = NFAT Signaling Pathway (AID 444; active = well fitted curve in either direction with a large enough effect, not every such curve was filed as active;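 note: carbachol stimulus at about its EC50 of 1 µM final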); settings: Jurkat NFAT-bla M1, carbachol, beta-lactamase ratio, 5 h; at 17.2 µM (top of the series)
In short: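 Read-out: CCF4 FRET ratio (460 nm/530 nm) after 1 h RT dye loading, used for %activity and AC50 from titration series. Cells: Jurkat NFAT-β-lactamase/M1 line, treated with compound plus 1 uM carbachol for 5 h, 37 °C.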

[4] = molecular target: Glucocorticoid receptor (Homo sapiens) (UniProt P04150); experiment: GR-GFP Redistribution (AID 450;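 active = compounds whose dose series gives a full or clear partial fitted curve of increased nuclear translocation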; note: potency is the fitted concentration of half-maximal effect); settings: U2OS GR-GFP nuclear translocation, laser cytometry, 2 h
Glucocorticoid receptor (Homo sapiens), sequence (P04150 whole entry, looked up, the tested form may be a part): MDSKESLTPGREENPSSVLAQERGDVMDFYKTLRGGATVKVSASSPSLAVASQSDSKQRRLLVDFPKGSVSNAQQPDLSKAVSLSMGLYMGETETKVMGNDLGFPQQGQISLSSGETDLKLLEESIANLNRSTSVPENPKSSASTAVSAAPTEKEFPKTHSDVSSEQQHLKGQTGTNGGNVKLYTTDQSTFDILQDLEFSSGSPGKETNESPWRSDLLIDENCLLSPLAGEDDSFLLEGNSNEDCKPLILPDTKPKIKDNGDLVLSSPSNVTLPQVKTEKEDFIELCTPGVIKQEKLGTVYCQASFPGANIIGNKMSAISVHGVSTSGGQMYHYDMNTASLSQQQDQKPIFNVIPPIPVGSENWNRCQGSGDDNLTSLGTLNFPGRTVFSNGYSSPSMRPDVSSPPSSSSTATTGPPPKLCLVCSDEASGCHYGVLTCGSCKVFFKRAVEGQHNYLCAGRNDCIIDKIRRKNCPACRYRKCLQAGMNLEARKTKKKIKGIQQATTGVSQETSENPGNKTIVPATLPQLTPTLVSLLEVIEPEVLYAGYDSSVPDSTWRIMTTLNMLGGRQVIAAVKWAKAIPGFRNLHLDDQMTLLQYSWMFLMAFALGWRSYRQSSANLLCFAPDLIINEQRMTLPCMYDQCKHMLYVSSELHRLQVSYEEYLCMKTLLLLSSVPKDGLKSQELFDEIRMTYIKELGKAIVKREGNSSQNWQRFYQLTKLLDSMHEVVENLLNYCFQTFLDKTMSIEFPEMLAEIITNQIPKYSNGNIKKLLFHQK

[5] = molecular target: Glucocorticoid receptor (Homo sapiens) (UniProt P04150); experiment: GR-EFC Redistribution (AID 451; calls by dose curve; note: potency is the fitted concentration of half-maximal effect); settings: CHO-K1 GR-EFC translocation, beta-gal luminescence, 2 h
In short: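 Translocation of GR-ED fusion to nuclear EA restores b-gal, read by luminescence after 1 h room-temperature detection. Engineered CHO-K1 biosensor cells, 1,000/well, exposed 2 h at 37 C to titrations up to 46 uM final.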

[6] = molecular target: Mitogen-activated protein kinase 10 (Mus musculus) (UniProt Q61831); experiment: JNK3 AlphaScreen Assay (AID 530; active = well fitted curve in either direction with a large enough effect, not every such curve was filed as active;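 note: kinase came from lysate of stimulated human HepG2 cells; signal reports phosphorylation of biotinylated GST-cJun 1-79 at Ser73 with 10 µM ATP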)
In short: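 Compound titrations were preincubated 15 minutes at room temperature with substrate, antibody and pre-activated JNK3-containing HepG2 lysate. Reactions were started with 10 uM ATP and stopped with EDTA-containing bead buffer for AlphaScreen detection.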

[7] = molecular target: 3',5'-cyclic-AMP phosphodiesterase 4B (Homo sapiens) (UniProt Q07343); experiment: qHTS Assay for Inhibitors of PDE-IV (AID 607; active = well fitted activation curve with a large enough effect in the main read-out, with a control signal flat, not every such curve was filed as active)
3',5'-cyclic-AMP phosphodiesterase 4B (Homo sapiens), sequence (Q07343 whole entry, looked up): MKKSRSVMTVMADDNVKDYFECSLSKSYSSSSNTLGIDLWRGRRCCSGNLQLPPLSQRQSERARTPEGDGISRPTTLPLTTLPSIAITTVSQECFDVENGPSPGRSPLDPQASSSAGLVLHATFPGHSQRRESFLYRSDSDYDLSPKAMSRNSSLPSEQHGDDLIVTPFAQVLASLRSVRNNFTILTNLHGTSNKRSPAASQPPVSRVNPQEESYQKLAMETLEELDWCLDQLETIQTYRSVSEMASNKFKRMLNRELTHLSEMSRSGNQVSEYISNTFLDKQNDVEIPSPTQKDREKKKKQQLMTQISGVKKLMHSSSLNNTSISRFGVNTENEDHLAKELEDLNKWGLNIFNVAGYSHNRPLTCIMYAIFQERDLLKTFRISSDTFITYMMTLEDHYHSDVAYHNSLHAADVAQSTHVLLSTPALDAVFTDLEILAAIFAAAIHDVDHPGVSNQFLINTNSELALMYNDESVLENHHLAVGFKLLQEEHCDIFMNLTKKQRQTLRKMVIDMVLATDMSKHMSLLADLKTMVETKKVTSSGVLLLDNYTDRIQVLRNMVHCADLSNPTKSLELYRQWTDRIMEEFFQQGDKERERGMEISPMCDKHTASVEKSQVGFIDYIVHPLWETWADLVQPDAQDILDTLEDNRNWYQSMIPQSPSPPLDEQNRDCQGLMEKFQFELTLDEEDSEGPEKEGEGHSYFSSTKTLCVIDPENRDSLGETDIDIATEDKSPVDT
In short: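 The readout is membrane depolarisation from a cAMP-sensing CNG channel, detected with a potential dye at ex 535/em 590. Cells were HEK293-derived (endogenous PDE-IV) at 1000 cells/well, titrated up to 22.9 uM final.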

[8] = molecular target: Cytochrome P450 2D6 (Homo sapiens) (UniProt P10635); experiment: qHTS Assay for Inhibitors and Substrates of Cytochrome P450 2D6 (AID 891); note: potency is the fitted concentration of half-maximal effect; nearly all actives have a fitted effect of over 60% in size
Cytochrome P450 2D6 (Homo sapiens), sequence (P10635 whole entry, looked up): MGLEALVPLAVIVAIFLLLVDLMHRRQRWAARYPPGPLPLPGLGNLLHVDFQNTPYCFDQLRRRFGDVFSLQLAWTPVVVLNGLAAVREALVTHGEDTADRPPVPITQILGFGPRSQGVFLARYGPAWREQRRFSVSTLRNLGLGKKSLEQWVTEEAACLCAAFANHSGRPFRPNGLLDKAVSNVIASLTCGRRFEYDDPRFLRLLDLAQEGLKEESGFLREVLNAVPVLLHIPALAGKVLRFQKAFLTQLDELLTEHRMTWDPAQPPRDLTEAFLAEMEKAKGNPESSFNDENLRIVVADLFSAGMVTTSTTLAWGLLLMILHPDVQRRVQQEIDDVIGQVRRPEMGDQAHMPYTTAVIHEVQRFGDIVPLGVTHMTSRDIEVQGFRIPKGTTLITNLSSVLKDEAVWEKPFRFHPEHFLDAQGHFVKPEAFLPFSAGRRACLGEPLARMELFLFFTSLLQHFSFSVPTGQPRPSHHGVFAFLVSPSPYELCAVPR
In short: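 Human CYP2D6 (5 nM) with 30 uM Luciferin-ME EGE (at Km) in 100 mM KPO4, compound preincubated 10 min, then NADPH regeneration system for 60 min at room temperature. Luciferin read by luminescence; normalized to 1.43 uM quinidine.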

[9] = Confirmation and Secondary Assay for Modulators of Hemoglobin Beta Chain Splicing at IVS2 654 locus (AID 910);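 note: HeLa cells stably carrying EGFP split by mutant beta-globin IVS2-654 intron; per-well total GFP intensity by laser scanning cytometry after 2-day treatment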
In short: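 Readout: per-well total peak green fluorescence (488 nm ex, 500–520 nm em) from objects 5–250 µm, reflecting correct splicing of an EGFP-654 reporter. Compounds were applied for 2 days at 37 °C to overnight-plated HeLa EGFP-654 cells; controls were DMSO and 500 nM IVS2-654 PNA.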

[10] = qHTS Assay for Identification of Small Molecule Agonists for Hypoxia Response Element Signaling Pathway (AID 914; active = well fitted activation curve with a large enough effect in the signal ratio, with a control signal flat, not every such curve was filed as active; the % refers to the signal ratio; note: potency is the fitted concentration of half-maximal effect); settings: ME-180 (cervical carcinoma) HRE-bla reporter, beta-lactamase ratio, CoCl2, 17 h; activation: stronger effect = higher value
In short: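 qHTS titration; ME-180 HRE-bla cells; EC50 CoCl2 co-treatment, 17 h at 37 degrees Celsius; CCF4 dye, ex 405nm, em 460nm and 530nm; %Activity from ratio; AC50.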

[11] = Confirmation and Secondary Assay for Modulators of Hemoglobin Beta Chain Splicing at IVS2 705 locus (AID 930);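 note: HeLa cells stably expressing the EGFP-705 splicing reporter; GFP fluorescence per well restored by corrected splicing of the IVS2-705 intron in EGFP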
In short: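 Secondary splice-site specificity test uses HeLa expressing CMV-driven EGFP interrupted by IVS2-705; cells were treated 2 days at 37C with 500 nM antisense PNA as positive control.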

[12] = qHTS Assay for Lipid Storage Modulators (AID 1519; calls by dose curve); settings: Drosophila S3 cells, BODIPY lipid droplet/cell ratio, laser cytometry, cells loaded with oleic acid
In short: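 Cells seeded at 5,000 per well were treated with compounds over a concentration series and loaded with oleic acid (400 uM, as added). Lipid droplet fluorescence (488 nm excitation, 500-530 nm channel) was read by laser-scanning cytometry and normalized to 20 uM Triacsin C.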

[13] = molecular target: Ubiquitin carboxyl-terminal hydrolase 1 (Homo sapiens) (UniProt O94782); experiment: Inhibitors of USP1/UAF1: Pilot qHTS (AID 504865);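 note: rhodamine fluorescence freed from ubiquitin-rhodamine substrate followed over time; top concentration of the series differs between compounds; nearly all actives have a fitted effect of over 35% in size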
Ubiquitin carboxyl-terminal hydrolase 1 (Homo sapiens), sequence (O94782 whole entry, looked up): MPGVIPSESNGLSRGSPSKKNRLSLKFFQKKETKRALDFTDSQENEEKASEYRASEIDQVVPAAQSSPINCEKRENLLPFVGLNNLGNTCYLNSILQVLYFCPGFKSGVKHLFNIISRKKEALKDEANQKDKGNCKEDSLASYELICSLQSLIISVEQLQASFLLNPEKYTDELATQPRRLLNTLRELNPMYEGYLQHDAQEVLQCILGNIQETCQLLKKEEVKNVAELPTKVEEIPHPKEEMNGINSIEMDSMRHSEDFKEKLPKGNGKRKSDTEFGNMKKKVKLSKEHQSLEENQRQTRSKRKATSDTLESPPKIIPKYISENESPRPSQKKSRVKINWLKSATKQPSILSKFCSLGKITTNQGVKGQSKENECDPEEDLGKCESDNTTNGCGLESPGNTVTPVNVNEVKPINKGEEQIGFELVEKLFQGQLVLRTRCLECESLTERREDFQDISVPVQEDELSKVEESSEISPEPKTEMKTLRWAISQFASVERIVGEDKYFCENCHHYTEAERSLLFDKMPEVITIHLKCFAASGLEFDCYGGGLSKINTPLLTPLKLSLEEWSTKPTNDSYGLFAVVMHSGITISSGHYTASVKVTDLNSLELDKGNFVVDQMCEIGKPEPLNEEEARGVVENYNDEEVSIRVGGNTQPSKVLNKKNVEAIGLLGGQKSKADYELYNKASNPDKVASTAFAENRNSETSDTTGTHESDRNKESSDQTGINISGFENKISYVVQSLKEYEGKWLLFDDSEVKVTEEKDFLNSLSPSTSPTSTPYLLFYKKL
In short: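 Enzyme-free wells gave the negative control, while test wells held 1nM USP1/UAF1 preincubated with compound for 15 min at room temperature. Ub-Rho at 150nM final started the reaction, and fluorescence at 480/540 nm was recorded kinetically.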

[14] = molecular target: DNA dC->dU-editing enzyme APOBEC-3G (Homo sapiens) (UniProt Q9HC16); experiment: qHTS for inhibitors of Vif-A3G interactions: Validation (AID 588379)
DNA dC->dU-editing enzyme APOBEC-3G (Homo sapiens), sequence (Q9HC16 whole entry, looked up): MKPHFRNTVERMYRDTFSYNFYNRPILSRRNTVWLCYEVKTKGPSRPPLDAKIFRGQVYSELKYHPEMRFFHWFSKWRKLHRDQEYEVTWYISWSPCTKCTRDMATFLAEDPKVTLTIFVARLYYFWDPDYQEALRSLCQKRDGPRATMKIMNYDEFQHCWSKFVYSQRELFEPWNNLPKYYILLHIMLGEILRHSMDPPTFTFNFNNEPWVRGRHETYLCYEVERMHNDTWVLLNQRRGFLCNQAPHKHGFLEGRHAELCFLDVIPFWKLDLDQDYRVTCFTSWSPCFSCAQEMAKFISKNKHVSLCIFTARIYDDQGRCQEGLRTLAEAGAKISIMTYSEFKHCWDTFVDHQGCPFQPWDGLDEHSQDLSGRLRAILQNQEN
In short: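 HeLa cells stably expressing Vif and A3G-eYFP, 700 cells/well, incubated overnight at 37 deg C, then exposed to compound overnight at 37 deg C. Inhibition of Vif-mediated degradation read as increased yellow fluorescence (Ex 488/Em 500-530) by laser-scanning cytometry.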

[15] = test system: Zika virus NS2B-NS3 protease (linked construct); experiment: Primary screen NINDS Rhodamine qHTS for Zika virus inhibitors (AID 1347160); note: nearly all actives have a fitted effect of over 55% in size
In short: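 Kinetic fluorescence (Ex 480 nm, Em 540 nm) over 15 min with 1.5 microM Rhodamine110 peptide and 25 nM linked protease.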

[16] = OV-KATE Cancer Cell Toxicity qHTS against the NCATS CANVASS Library (AID 1347345)
In short: (§1)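 ATP content after 72 h treatment, detected by CellTiter-Glo luminescence (15min room-temperature development), reflects cell viability. Wells contained 1000 cells and received compounds at 11 concentrations.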

[17] = SW1088 Cancer Cell Toxicity qHTS against the NCATS CANVASS Library (AID 1347350); note: nearly all actives have a fitted effect of over 75% in size
In short: as §1

[18] = COV-362 Cancer Cell Toxicity qHTS against the NCATS CANVASS Library (AID 1347352)
In short: (§2)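 Cells at 1000/well were given compound 4 h after plating in an 11-point series. Viability was read by CellTiter-Glo luminescence after 72 h at 37 degrees C.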

[19] = A2780 Cisplatin Sensitive Ovarian Cancer Cell Toxicity qHTS against the NCATS CANVASS Library (AID 1347353); note: nearly all actives have a fitted effect of over 60% in size
In short: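 A2780 cells, 750/well, settled 4 h at 37 °C, then treated with an 11-point compound series for 72 h. Viability was read as ATPLite luminescence after 10 min at room temperature, with bortezomib as control.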

[20] = UWB1.289-WTBRCA1 Cancer Cell Toxicity qHTS against the NCATS CANVASS Library (AID 1347354)
In short: as §2

For COc1ccc2c3c([nH]c2c1)C(C)=NCC3, the outcome [1] was “inactive”, the Potency [2] was 794 nM (active) and 251 nM (active) and the activity change, negative = inhibition [3] was -3.75% (inactive). For the same compound, the Potency [4] was > 20.6 µM (inactive) and > 46 µM (inactive), the Potency [5] was > 20.6 µM (inactive) and > 46 µM (inactive) and the outcome [6] was “inactive”. The Potency [7] was “inactive”, the Potency [8] was 3.98 µM (active) and the Potency [9] was “inactive”. For the same compound, the Potency [10] was 10 µM (active), the outcome [11] was “inactive” and the activity change, negative = inhibition ([12]; at 25.7 µM (top of the series)) was 1.66% (inactive). For the same compound, the max response ([12]; measured here: cell count channel max response) was 0.146%, the max response ([12]; measured here: lipid channel max response) was 2.64% and the Potency [13] was “inactive”. The Potency [14] was “inactive”, the Potency [15] was “inactive” and the Potency [16] was “inactive”. For the same compound, the Potency [17] was “inactive”, the Potency [18] was “inactive” and the Potency [19] was “inactive”. The Potency [20] was “inactive”.
